Laboratory results from PubChem BioAssay (NCI).
The panel holds about 83,000 compounds, 20% with a hit somewhere; the sample as a whole holds those more often.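 Interpretation: 100, growth as untreated; towards 0, rising growth inhibition; 0, no net growth; 0 to -100, cell death. Compounds scoring below 10 were considered active.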 Values without a mark were called inactive. Activity calls are given as the source filed them.

Tests used:
Assay in all cases: NCI-60 one-dose screen, 48 h (100 = growth as untreated, 0 = no growth, -100 = all killed)
DU-145 prostate = conditions: 10 µM unless noted
K-562 leukemia = conditions: 10 µM unless noted
MALME-3M melanoma = conditions: 10 µM unless noted
MDA-MB-231 breast = conditions: 10 µM unless noted
RXF 393 renal = conditions: 10 µM unless noted
SF-268 CNS = conditions: 10 µM unless noted
SF-295 CNS = conditions: 10 µM unless noted
UACC-257 melanoma = conditions: 10 µM unless noted
M14 melanoma = conditions: 10 µM unless noted
HCT-15 colon = conditions: 10 µM unless noted
HT29 colon = conditions: 10 µM unless noted
SNB-75 CNS = conditions: 10 µM unless noted
SNB-19 CNS = conditions: 10 µM unless noted
U251 CNS = conditions: 10 µM unless noted
PC-3 prostate = conditions: 10 µM unless noted
SK-MEL-5 melanoma = conditions: 10 µM unless noted
UACC-62 melanoma = conditions: 10 µM unless noted
LOX IMVI melanoma = conditions: 10 µM
SK-MEL-28 melanoma = conditions: 10 µM unless noted
SF-539 CNS = conditions: 10 µM unless noted

| SMILES | growth (DU-145 prostate) [%] | growth (K-562 leukemia) | growth (MALME-3M melanoma) | growth (MDA-MB-231 breast) | growth (RXF 393 renal) | growth (SF-268 CNS) | growth (SF-295 CNS) | growth (UACC-257 melanoma) | growth (M14 melanoma) | growth (HCT-15 colon) | growth (HT29 colon) | growth (SNB-75 CNS) | growth (SNB-19 CNS) | growth (U251 CNS) | growth (PC-3 prostate) | growth (SK-MEL-5 melanoma) | growth (UACC-62 melanoma) | growth (LOX IMVI melanoma) | growth (SK-MEL-28 melanoma) | growth (SF-539 CNS) |
| --- | --- | --- | --- | --- | --- | --- | --- | --- | --- | --- | --- | --- | --- | --- | --- | --- | --- | --- | --- | --- |
| NC(=S)N/N=C\c1nccc2c(N)cccc12 | 11 | 14.2% | 3.21% (active) | 49% | 35.8% | 8.21% (active) | -15.5% (active) | 7.45% (active) | -34.8% (active) | 29.6% | 37.9% | 13.6% | 30.1% | 17.8% | 46.6% | 10.8% | -29% (active) | 5.29% (active) | 44.6% |  |
| CCN1CCCC(Nc2cc(C)nc(/N=C(/N)Nc3ccc(Cl)c(Cl)c3)n2)C1 (stereo not given) | 30.3 | -69.2% (active) | -70.6% (active) | -56.6% (active) | -81.3% (active) | -54.4% (active) |  | -84.9% (active) | -77.9% (active) | -37.2% (active) | -46.9% (active) | -76.8% (active) | -17.5% (active) | -82.4% (active) | 7.05% (active) | -97.6% (active) | -80.7% (active) | -61.5% (active) | -87.8% (active) | -73.7% (active) |
| O=C1C=CC(=O)N1c1ccccc1 | 109 | 52.6% | 101% | 78.6% | 88.7% | 112% |  | 96.9% | 94.2% |  | 103% |  | 106% | 94.1% |  | 106% | 93.2% |  | 117% | 100% |
| CCC1C[N+]2=C(c3cc(OC)c(OC)cc3CC2)c2c1cc1n2CCc2cc(OC)c(OC)cc2-1 (stereo not given) | 49 | 21.5% | 29.9% | 46.1% | 88.7% | 33.3% | 63.6% |  |  | 87.9% | 41% | 24.5% | 33.8% | 22.7% | 17.4% | -46.8% (active) | 18.7% | 41.7% | 32.8% | 31.9% |
| CCc1cnc2ccccc2c1/C=C/c1ccc(N(C)C)cc1 | 68.4 | 13% | 50.7% | 38.8% | 63% | 57.4% | 26% | 56.4% | 28.2% | 26% | 5.62% (active) | 43.4% | 41.1% | 26% | 54.7% | 46.6% | 25.3% | 43.7% | 59.9% |  |
